Compound activity from PubChem BioAssay.
HP1b chromo inh: HP1-beta chromodomain-methylated histone interaction inhibition; AlphaScreen HP1-beta / biotin-H3K9me3 peptide binding; Potency, µM (titrated, usually from 114 µM), for inactives: at the top dose activity change, negative = inhibition, hits mostly inhibitors; AID 540317; P83916; 390,000 tested, 0.56% active; also: potency is read from the fitted curve at half-maximal effect; nearly all actives have a fitted effect of over 70% in size
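HP1-beta protein (50 nM final) preincubated 30 min at room temperature with biotinylated H3(1-18)K9me3 peptide (50 nM) in PBS pH 7.4, 0.01% Tween-20, then compound added for 30 min. AlphaScreen streptavidin donor/nickel chelate acceptor beads (10 ug/mL final), 30 min dark, luminescence read.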
BAZ2B block: inhibitors of human BAZ2B bromodomain; Potency, µM (titrated, usually from 114 µM), inactives show at the top dose activity change, negative = inhibition, hits mostly inhibitors; AlphaScreen BAZ2B-H3K14Ac peptide displacement; 360,000 tested, 4.4% active; Q9UIF8; also: potency is read from the fitted curve at half-maximal effect; % is scaled to controls: 0 for no effect and ±100 for the full control effect; nearly all actives have a fitted effect of over 60% in size
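Compounds, titrated to a top concentration of 110 uM, were incubated 30 min at room temperature with preformed BAZ2B/acetyl-K14 H3 peptide complex (50 nM each). Proximity signal was measured by AlphaScreen after 20 min with beads.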
JMJD2A Tudor inh: inhibitors of human JMJD2A Tudor domain | AID 504339 | AlphaScreen JMJD2A-Tudor / H3K4me3 peptide binding | O75164 | Potency, µM (doses to about 114 µM), for inactives: at the top dose activity change, negative = inhibition, most hits filed as inhibitors | 390,000 tested, 4.4% active; also: potency is read from the fitted curve at half-maximal effect; % is scaled to controls: 0 for no effect and ±100 for the full control effect; nearly all actives have a fitted effect of over 50% in size
Target sequence (O75164 whole entry, looked up, the tested form may be a part): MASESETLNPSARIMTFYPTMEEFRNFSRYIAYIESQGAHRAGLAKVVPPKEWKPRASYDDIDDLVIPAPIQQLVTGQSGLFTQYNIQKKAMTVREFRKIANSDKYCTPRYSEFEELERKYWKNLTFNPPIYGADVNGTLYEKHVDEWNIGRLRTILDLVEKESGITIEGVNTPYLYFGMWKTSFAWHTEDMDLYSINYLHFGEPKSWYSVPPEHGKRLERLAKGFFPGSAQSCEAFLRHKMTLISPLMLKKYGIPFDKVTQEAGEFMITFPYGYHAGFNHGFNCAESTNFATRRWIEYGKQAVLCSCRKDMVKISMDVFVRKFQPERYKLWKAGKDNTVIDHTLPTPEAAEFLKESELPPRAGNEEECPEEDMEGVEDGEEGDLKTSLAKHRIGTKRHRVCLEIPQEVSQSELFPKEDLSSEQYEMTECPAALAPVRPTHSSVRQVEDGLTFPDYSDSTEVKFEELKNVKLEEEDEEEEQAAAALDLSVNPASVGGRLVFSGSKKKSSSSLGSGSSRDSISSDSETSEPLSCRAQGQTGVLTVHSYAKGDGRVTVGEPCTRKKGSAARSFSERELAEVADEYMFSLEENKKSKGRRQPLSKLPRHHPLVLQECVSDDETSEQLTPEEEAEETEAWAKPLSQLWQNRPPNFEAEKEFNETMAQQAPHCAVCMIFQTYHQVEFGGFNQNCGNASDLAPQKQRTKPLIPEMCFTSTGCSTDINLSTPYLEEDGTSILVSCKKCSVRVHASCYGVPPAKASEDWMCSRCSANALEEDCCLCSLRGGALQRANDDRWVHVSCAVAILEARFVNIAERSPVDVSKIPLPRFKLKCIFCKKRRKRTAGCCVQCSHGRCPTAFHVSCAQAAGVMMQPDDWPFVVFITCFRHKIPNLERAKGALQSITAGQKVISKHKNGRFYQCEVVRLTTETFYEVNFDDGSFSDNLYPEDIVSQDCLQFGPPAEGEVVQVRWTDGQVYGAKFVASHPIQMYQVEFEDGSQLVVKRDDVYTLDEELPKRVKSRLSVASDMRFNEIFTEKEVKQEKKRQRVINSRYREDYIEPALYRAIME
PLK1 PBD block: blocks phosphopeptide binding to human PLK1 polo-box domain; Plk1 PBD binding of FITC phosphopeptide, fluorescence polarization; AID 720504; Potency, µM, for the others: max response, negative = inhibition, actives largely listed as inhibitors; P53350; 360,000 tested, 2.8% active; also: potency is read from the fitted curve at half-maximal effect; series mostly up to about 57 µM; % is scaled to controls: 0 for no effect and ±100 for the full control effect; nearly all actives have a fitted effect of over 65% in size
G9a inh: inhibitors of human histone lysine methyltransferase G9a; G9a H3K9 monomethylation, AlphaScreen, 2 h; Potency, µM (top dose mostly 102 µM), for inactives: top-dose activity, negative = inhibition, most hits filed as inhibitors; 350,000 tested, 8.8% active; AID 504332; also: potency is read from the fitted curve at half-maximal effect; % is scaled to controls: 0 for no effect and ±100 for the full control effect; nearly all actives have a fitted effect of over 75% in size
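AlphaScreen read-out: biotin-H3K9 peptide (500 nM) methylation by 20 nM enzyme with 20 uM SAM, 2 h at room temperature after 15 min compound preincubation; anti-monomethyl H3K9 antibody plus donor/acceptor beads, 10 min dark.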
PI5P4Ka inh: blocks human PI5P4K alpha kinase activity. max response, %. P48426. PI5P4Kalpha enzyme, ADP-Glo luminescence, 60 min; active compounds read low. AID 652105. 330,000 tested, 1.2% active; active = max response of -50% or lower; inconclusive = between -30% and -50%; inactive = -30% or higher; also: value at the top dose of about 77 µM; % is scaled to controls: 0 for no effect and ±100 for the full control effect
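qHTS, 1536-well: enzyme/substrate mix, compound by pin tool, 5 microM ATP final; RT 60 min; ADP-Glo reagents 1 (45 min) then 2 (30 min); luminescence.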
ADP-Glo interf: interferes with ADP-Glo detection without enzyme present; shares compounds with PI5P4Ka inh; ADP-Glo detection counter-screen, luciferase luminescence, no enzyme; Potency, µM (top dose mostly 76.9 µM), for the others: at the highest dose activity change, negative = inhibition, usual class: inhibitors; 1,100 tested, under 10 active; AID 743285
Active calls of the source: *; ? = inconclusive; . = not tested or not shown; [ ] = another dose, or the depositor's remark. Shown are actives, neighbours in structure and some others; about 12% of the full set was active somewhere. Unless noted, calls follow the shape of the dose curve; as a rule, active = well fitted curve in the direction sought with a large enough effect; inconclusive = small, poorly fitted or top-dose-only effect, or another doubt; inactive = no such curve, though single readings can be large; an effect the other way counts as inactive or inconclusive.

SMILES	HP1b chromo inh	BAZ2B block	JMJD2A Tudor inh	PLK1 PBD block	G9a inh	PI5P4Ka inh	ADP-Glo interf
Cc1cc(=O)[nH]c(SCC(=O)Nc2nc3c(s2)CCCC3)n1	25%	-9%	-8%	-11%	0%	.	.
O=c1[nH]c2cc3c(cc2cc1CN(Cc1nnnn1CC1CCCO1)C1CCCCC1)OCO3 (configuration not stated)	40%	-5%	-25%[11.4 µM]	-26%	?	3	.
O=C(Nc1nc(-c2ccco2)c(-c2ccco2)s1)c1ccc(F)cc1F	?	40µM*	?	-12%	10µM*	-64*	-9%
CC(C)OC(=O)Cn1cc(C#N)c2ccccc21	24%	11%	-9%	-19%	-26%	-8	.
CNC(=O)CN1C(=O)c2cccc3cccc1c23	24%	11%	3%	5%	12%[12.7 µM]	-4	.
C=CCNC(=O)COC(=O)c1c2c(nc3ccccc13)CCC2	?	50µM*	28µM*	?	40µM*	-75*	-4%
CN1OC[C@@H]2CN3C(=O)N(c4cccc5ccccc45)c4ccccc4[C@@H]3C[C@@H]21	.	.	.	-9%	.	-53*	1%
O=C(OCc1ccco1)c1ccc(S(=O)(=O)N2CCCCC2)cc1	-3%	50µM*	79µM*	-27%	?	-52*	-2%
CC(C)(C)SCCNS(=O)(=O)c1ccc(C#N)cc1	-2%	0%	-14%	0%	-2%	-5	.
O=S(=O)(c1ccccc1)N1N=C(c2cccs2)CC1c1ccc(Br)cc1 (configuration not stated)	27%	-35%	-2%	2%	-14%	-55*	5%
O=C(Cc1cccs1)Nc1nnc(SCc2cccc3ccccc23)s1	30%	?	-29%	-17%	45µM*	-53*	-1%
Cc1cccc(NC(c2ccc(O)cc2)c2ccc3ccc(C)nc3c2O)n1 (configuration not stated)	?	?	45µM*	4.2µM*	4.5µM*	-52*	-9%
CC1(C)CC(CC(=O)Nc2ccccn2)C(=O)O1 (configuration not stated)	7%	5%	-19%	4%	-3%[59 µM]	.	.
CCN(CC)S(=O)(=O)c1ccc(C(=O)Nc2nnc(NC(=S)Nc3ccccc3)s2)cc1	-13%	-13%	?	-21%	.	-59*	6%
Cc1cn([C@H]2C[C@@H](N=[N+]=[N-])[C@@H](CO)O2)c(=O)[nH]c1=O	.	.	.	.	16%[12.7 µM]	.	.
O=C(Cc1ccc(S(=O)(=O)N2CCOCC2)s1)NC1CCCCC1	-26%	50µM*	?	-10%	13µM*	-51*	-9%
CCCN(C(=O)c1cccc(-n2cccc2)c1)c1c(N)n(Cc2ccccc2)c(=O)[nH]c1=O	45µM*	50µM*	16µM*	?	45µM*	-88*	-8%
CCNC(=O)c1ccccc1SCC(=O)Nc1ccc(F)cc1	-7%	-25%	13µM*	9.5µM*	-34%	-68*	2%
CC(C)Cc1nnc(NC(=O)CC(=O)Nc2ccccc2C(=O)O)s1	30%	-32%	1%	-1%	?	-57*	0%
Cc1ccc(NC(=O)CSc2nc3ncccc3[nH]2)cc1F	36%	-9%	-3%	.	5%[59 µM]	.	.
Cc1ccc(N(C(=O)CNC(=O)c2ccco2)C(C(=O)NC2CCCCC2)c2cccnc2)cc1 (configuration not stated)	-11%	1%	-22%	-9%	16%[59 µM]	2	.
Cc1cccc(C=Nc2ccc3c4c(cccc24)CC3)c1O	5%	?	-29%	-4%	?	26	.
CN(C(=O)COC(=O)c1cc([N+](=O)[O-])ccc1Cl)c1ccccc1	3%	-25%	-31%	-16%	-9%	7	.
Cc1ccc(-n2c(=S)[nH]c3sc4c(c3c2=O)CCC4)cc1	10%	-20%	-34%	24µM*	45µM*	-55*	0%
O=C(CCN1C(=O)/C(=C\c2ccccc2)SC1=S)N1CCCCC1	-13%	-10%	-23%	16%	-11%[59 µM]	4	.
SMILES	HP1b chromo inh	BAZ2B block	JMJD2A Tudor inh	PLK1 PBD block	G9a inh	PI5P4Ka inh	ADP-Glo interf
N#Cc1c(SCC(=O)Nc2nncs2)sc2c(O)cc(=O)[nH]c12	?	10µM*	25µM*	?	?	-76*	1%
CCCc1sc(C(=O)Nc2nnc(C3CC3)s2)cc1CC	-1%	-1%	-13%	-1%	?	7	.
Cc1ccc(C)c(S(=O)(=O)Nc2ccc3oc(C)c(C(=O)O)c3c2)c1	50µM*	50µM*	50µM*	?	40µM*	-95*	-6%
Cc1ccc(-c2onc3ccc(C(=O)O)cc23)cc1	28%	-20%	-21%	-10%	40µM*	-52*	1%
CN(C)S(=O)(=O)c1ccc(C(=O)Nc2cc3c(cc2C(=O)O)OCCCO3)cc1	18%	?	-18%	-16%	-17%	-50*	0%
CCCN(C(=O)c1cc2c(s1)CCC2)c1c(N)n(Cc2ccccc2)c(=O)[nH]c1=O	31%	?	-30%	-22%	.	-66*	2%
CCOC(=O)CCNC(=O)N1CCCC(CNS(=O)(=O)c2cccs2)C1 (configuration not stated)	31%	-4%	-8%	-12%	.	-2	.
O=C(N/N=C/c1cccnc1)c1ccccc1	19%	5%	-11%	-3%	14%	8	.
Cc1ccc(C)c2[nH]c(=O)c(CCNC(=O)c3ccc(S(=O)(=O)N4CCOCC4)cc3)cc12	18%	-6%	-14%	-2%	-3%	-57*	-7%
Cc1cccc(N(C)C(=O)CCS(=O)(=O)c2ccc3c(c2)n(C)c(=O)c(=O)n3C)c1	43%	-2%	4%	.	2%[59 µM]	.	.
COc1ccc(Cl)cc1S(=O)(=O)NCCCn1ccnc1	39%	-33%	-6%	-8%	-12%	-23	-1%
O=C(/C=C/[C@H]1O[C@@H](n2ccc(=O)[nH]c2=O)[C@H](O)[C@@H]1O)N1CCN(Cc2ccc(F)cc2)CC1	.	.	.	2%	.	19	.
COC(=O)c1cccc(CN2C(=O)SC(Nc3ccc(Cl)cc3)C2=O)c1 (configuration not stated)	13%	-1%	-9%	.	-4%[59 µM]	.	.
CCN(CC)C(=O)CSc1nc2ccc(NC(=O)CSc3nnc(N)s3)cc2s1	17%	-37%	-26%	-14%	?	-57*	-3%
COc1ccccc1-n1cnnc1SCC(=O)NCc1cccs1	7%	-22%	-11%	-6%	-3%[59 µM]	-4	.
